These results are taken from PubChem BioAssay (EPA / NIEHS).

Experiment [1] is described as follows: Tanguay_ZF_120hpf_BRAI_legacy: (Legacy) Oregon State University Tanguay Lab 120 Hour Post-fertilization zebrafish Assay for Brain Malformation (AID 2283641). In short, it runs like this:
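Brain malformation in Tropical 5D zebrafish was recorded as a binary endpoint after static compound exposure from early development to 120 hpf at 28C. Activity was analysed against DMSO as negative control.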

A short description of experiment [2]: Tanguay_ZF_120hpf_SOMI_legacy: (Legacy) Oregon State University Tanguay Lab 120 Hour Post-fertilization zebrafish Assay for Somite Malformation (AID 2283647). The method, boiled down:
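5D WT zebrafish; chorion removed 4 hpf; 1 embryo/well from 6 hpf; static exposure to 120 hpf, 28C, 0.64% DMSO final. Endpoint: somite malformation, binary, brightfield. Mortality excluded.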

A short description of experiment [3]: Tanguay_ZF_120hpf_PFIN_legacy: (Legacy) Oregon State University Tanguay Lab 120 Hour Post-fertilization zebrafish Assay for Pectoral Fin Malformation (AID 2283648).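 Note: each larva judged yes or no for fin defect by brightfield with dead larvae skipped.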 In short, it runs like this: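 Tropical 5D wild-type embryos, dechorionated with pronase at 4 hpf, were placed singly in wells at 6 hpf and statically exposed until 120 hpf at 28C, sealed and dark, with 0.64% (vol/vol) final DMSO; pectoral fin malformation scored present/absent.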

A short description of experiment [4]: Tanguay_ZF_120hpf_CFIN_legacy: (Legacy) Oregon State University Tanguay Lab 120 Hour Post-fertilization zebrafish Assay for Caudal Fin Malformation (AID 2283649). The method, boiled down: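 Embryos were collected from Tropical 5D wild-type adults and dechorionated at 4 hpf. At 6 hpf each was exposed, one per well, at 0.64% DMSO and 28C. At 120 hpf fin morphology was scored; dead embryos were excluded.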

The nature of experiment [5]: Tanguay_ZF_120hpf_PIG_legacy: (Legacy) Oregon State University Tanguay Lab 120 Hour Post-fertilization zebrafish Assay for Pigmentation Malformation (AID 2283650). The method, boiled down: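 Tropical 5D wild-type zebrafish embryos, dechorionated with pronase at 4 hpf, were exposed singly from 6 hpf to 120 hpf statically at 28C in sealed, dark plates with 0.64% DMSO; pigmentation scored present/absent by brightfield microscopy, fitted against DMSO.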

Experiment [6] can be described thus: Tanguay_ZF_120hpf_CIRC_legacy: (Legacy) Oregon State University Tanguay Lab 120 Hour Post-fertilization zebrafish Assay for Circulatory Malformation (AID 2283651). The method, boiled down:
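Using wild-type Tropical 5D zebrafish, we exposed dechorionated embryos from 6 to 120 hpf in embryo medium with 0.64% DMSO. Circulatory defects were scored as present or absent; 5uM trimethyltin chloride served as positive control.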

Experiment [7] in a line: Tanguay_ZF_120hpf_SWIM_legacy: (Legacy) Oregon State University Tanguay Lab 120 Hour Post-fertilization zebrafish Assay for Swim Bladder Malformation (AID 2283654).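 Note: swim bladder malformation in each larva scored yes or no under brightfield.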 In short, it runs like this:
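Dechorionated Tropical 5D wild-type embryos, placed singly from 6 hpf, were statically exposed at 28C to 120 hpf with 0.64% DMSO final; swim bladder malformation was scored present/absent by brightfield microscopy, gain of signal relative to DMSO controls.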

A short description of experiment [8]: Tanguay_ZF_120hpf_TRUN_legacy: (Legacy) Oregon State University Tanguay Lab 120 Hour Post-fertilization zebrafish Assay for Truncated Body (AID 2283655). The method, boiled down:
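5D wild-type larvae; pronase dechorionation; static exposure 6→120 hpf, 28C; DMSO 0.64% final; 5uM trimethyltin chloride positive control. Readout: presence/absence of truncated body, analyzed relative to DMSO.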

Experiment [9] can be described thus: Tanguay_ZF_120hpf_NC_legacy: (Legacy) Oregon State University Tanguay Lab 120 Hour Post-fertilization zebrafish Assay for Notochord and Tail Malformation (AID 2283656). The method, boiled down:
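Dechorionated 5D zebrafish, 1/well from 6 hpf; static exposure to 120 hpf, 28C, sealed, dark; final DMSO 0.64% v/v. NC scored binary (present/absent); dead embryos not scored. Fit vs DMSO baseline, gain direction.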

The nature of experiment [10]: Tanguay_ZF_120hpf_TR_legacy: (Legacy) Oregon State University Tanguay Lab 120 Hour Post-fertilization zebrafish Assay for Touch Response (AID 2283667). In short, it runs like this: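 Tropical 5D wild-type zebrafish embryos were exposed statically in sealed, foil-covered plates at 28C until 120 hpf, with 0.64% (vol/vol) final DMSO. Touch response was scored as present or absent; embryos that died were not scored.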

A short description of experiment [11]: CCTE_Padilla_ZF_144hpf_TERATOSCORE: (Legacy) CCTE's 144 Hour Post-fertilization zebrafish Assay Teratoscore, Padilla Lab (AID 2283679; active = hit-call score of the fitted dose curve at least 0.9, where 1 is the maximum; inactive = score below 0.9;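 for AC50: zebrafish embryos with chorions exposed by immersion from 6-8 hpf to 5 dpf with daily renewal; teratogenicity score from eye scoring of death hatching and malformations at 144 hpf; higher score means more developmental defects relative to DMSO baseline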). The method, boiled down:
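Larvae scored by eye at 144 hpf for death, hatching and malformations after a day in clean Hanks'. Before that, daily-renewed exposure at 80 uM (0.4% DMSO, 26C) from roughly 6-8 hpf through 5 dpf, 4 embryos per chemical.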

The nature of experiment [12]: STM_H9_CystineISnorm_perc: Stemina devTOX quickPredict H9 human embryonic stem cell (hESC)-based Assay for Cystine (CYSS) Metabolite Biomarker, Normalized (AID 2283713; active = hit-call score of the fitted dose curve at least 0.9, where 1 is the maximum; inactive = score below 0.9). The method, boiled down:
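Secreted cystine was measured by UPLC-HRMS in H9 hESC medium after 72h compound exposure with 24-hourly replenishment. Values are standard-normalized areas relative to 0.1% DMSO.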

Experiment [13] can be described thus: STM_H9_OrnCyssISnorm_ratio: Stemina devTOX quickPredict H9 human embryonic stem cell (hESC)-based Assay for Ornithine (ORN):Cystine (CYSS) Ratio (AID 2283714). In short, it runs like this: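 Undifferentiated H9 hESCs were exposed to compound for 72h with media and chemical replaced every 24h. Final 24-h conditioned media were deproteinized and analysed by UPLC-HRMS. ORN and CYSS peak areas were normalized to C13 internal standards and the ratio taken versus 0.1% DMSO.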

Read-out in experiment [14]: solute carrier (SLC22A6), SLC22A6 (gene 9356)
The experiment in a line: LTEA_HepaRG_SLC22A6: Life Technologies and Expression Analysis (LTEA) Assay for solute carrier (SLC22A6) using HepaRG (AID 2283653; active = hit-call score of the fitted dose curve at least 0.9, where 1 is the maximum; inactive = score below 0.9). Particulars: mRNA level, 48 h; actives raise or lower the signal. In short, it runs like this: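 This endpoint tracks SLC22A6 mRNA induction or suppression in human HepaRG cultures after 48 h dosing, concentrations reaching 100 uM. Values derive from bidirectional fitting against DMSO controls.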

Read-out in experiment [15]: solute carrier (SLC10A1), SLC10A1 (gene 6554)
Briefly: LTEA_HepaRG_SLC10A1: Life Technologies and Expression Analysis (LTEA) Assay for solute carrier (SLC10A1) using HepaRG (AID 2283657; active = hit-call score of the fitted dose curve at least 0.9, where 1 is the maximum; inactive = score below 0.9). Particulars: mRNA level, 48 h; actives raise or lower the signal. In short, it runs like this:
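Differentiated HepaRG cells were plated 48 h, then exposed in serum-free induction medium for 48 h to 8 concentrations (top 100 uM, half-log steps, 0.5% DMSO). SLC10A1 mRNA was quantified by qRT-PCR normalized to ACTB, GAPDH, POLR2A; bidirectional fit versus DMSO.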

Read-out in experiment [16]: matrix metalloproteinase-1 (MMP1), MMP1 (gene 4312)
Briefly: LTEA_HepaRG_MMP1: Life Technologies and Expression Analysis (LTEA) Assay for matrix metalloproteinase-1 (MMP1) using HepaRG (AID 2283658; active = hit-call score of the fitted dose curve at least 0.9, where 1 is the maximum; inactive = score below 0.9). Particulars: mRNA level, 48 h; actives raise or lower the signal. The method, boiled down:
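Bidirectional concentration-response fitting relative to 0.5% DMSO gives the endpoint, derived from MMP1 mRNA levels (qRT-PCR) in human HepaRG cells treated 48 h with chemicals up to 100 uM.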

Experiment [17] concerns Thyroperoxidase (TPO), gene 54314. Briefly: CCTE_Simmons_AUR_rTPO: CCTE's Amplex UltraRed Assay for Thyroperoxidase (TPO) Inhibition, Simmons Lab (AID 2283662).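 Note: potency for loss of signal meaning inhibition of peroxidase activity.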 The method, boiled down: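 Rat thyroid microsomes (5 ug protein) with 25 uM Amplex UltraRed and 300 uM H2O2 in 200 mM phosphate buffer, 30 min at 37C in dark; fluorescence 544/590 nm. Eight concentrations, 5 nM–87.5 uM final, 0.5% DMSO, triplicate biological replicates.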

Experiment [18] is described as follows: CCTE_Simmons_CellTiterGLO_HEK293T: Viability Assessment in CCTE's Assays for Thyroperoxidase (TPO) Inhibition, Simmons Lab (AID 2283665).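 Note: cells exposed to compound for 24 h before readout; actives reduce ATP signal below DMSO vehicle meaning cytotoxicity.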 In short, it runs like this:
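Cytotoxicity counter-screen: human HEK293T cells in low-serum (1% FBS) medium receive test chemical, 5 nM to 87.5 uM final, for 24 h; ATP is quantified by luciferase luminescence.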
Background: ATP-based viability assays read luminescence as a measure of living cells.

Read-out in experiment [19]: Cytochrome P450 (CYP24A1_1), CYP24A1 (gene 1591)
The experiment in a line: LTEA_HepaRG_CYP24A1_1: Life Technologies and Expression Analysis (LTEA) Assay for Cytochrome P450 (CYP24A1_1) using HepaRG (AID 2283671; active = hit-call score of the fitted dose curve at least 0.9, where 1 is the maximum; inactive = score below 0.9). The conditions noted are these: mRNA level, 48 h; actives raise or lower the signal. In short, it runs like this: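 HepaRG, 48 h exposure, 8-pt half-log series from 100 uM in 0.5% DMSO, duplicates. Readout: TaqMan qRT-PCR of CYP24A1 mRNA, housekeeping-normalized (ACTB/GAPDH/POLR2A). Bidirectional curve fit vs DMSO baseline.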

Molecules are shown by their SMILES. “And” between values parts separate entries of the source, which are not always exact repeats. Identical values can stand only once. Records with an inconclusive call do not appear. The source made the active and inactive calls. Rule for the calls, unless noted: active = hit-call score of the fitted dose curve at least 0.9, where 1 is the maximum; inconclusive = response in the unintended direction; inactive = score below 0.9.

Take `O=C(O)Cc1cc(I)c(Oc2cc(I)c(O)c(I)c2)c(I)c1`: the values for the half-maximal activity concentration (AC50) in [1], in [5] and in [11] were 6.12 nM (active), 19.2 nM (active) and 35.2 nM (active), respectively. The result in experiment [2], in experiment [3], in experiment [4], in experiment [6], in experiment [7] and in [8] was inactive. Besides, the compound was called inactive in experiment [9], in experiment [10], in [12] and in experiment [13].
Take `CC(C)(C)c1cc(C(C)(C)C)c(O)c(C(C)(C)C)c1`: the outcome in experiment [1], in [3], in experiment [4], in experiment [5], in experiment [14] and in [7] was inactive. Also, the compound was called inactive in experiment [8], in [9], in [15], in experiment [16], in experiment [10] and in experiment [19]. The AC50 in experiment [17] was 2650 nM (active); in experiment [18] it was 9060 nM (active); in [11], 7360 nM (active).
In the case of `CCc1nn(C2CCCCC2)c2cc(C3(C#N)CCC(C(=O)O)CC3)ccc12` (centres undefined), the AC50 in [1] is 2710 nM (active); in experiment [3], 563 nM (active); in experiment [4], 150 nM (active); in [7], 419 nM (active); in experiment [8] it was 171 nM (active); in experiment [10] it was 2480 nM (active). Besides, the AC50 in experiment [11] is 263 nM (active). Further, the compound was called inactive in [5] and in [9].
`CN1CCC[C@H]1c1cccnc1`: the compound was classed as inactive in experiment [1], in experiment [2], in experiment [3], in experiment [4], in experiment [5] and in [7]. In addition, the compound was called inactive in experiment [8], in experiment [9], in experiment [10] and in experiment [12].
With `CCC(C)(C)C1CCC(O)CC1` (centres undefined), the result in [1], in [2], in experiment [3], in experiment [4], in experiment [5] and in [7] was inactive. In addition, the outcome in [8], in experiment [9], in [10] and in experiment [11] was inactive.
Consider `O=[N+]([O-])c1ccc(O)cc1`, for which the outcome in experiment [1], in experiment [3], in experiment [4], in experiment [5], in [7] and in experiment [8] was inactive. The compound was classed as inactive in [9] and in experiment [10]. The half-maximal activity concentration (AC50) in experiment [11] was 64.4 µM (active) and 59 µM (active).
Take `CC(C)CCCCCCOC(=O)CCCCC(=O)OCCCCCCC(C)C`: the compound was classed as inactive in [1], in experiment [2], in experiment [4], in experiment [5], in experiment [7] and in experiment [8]. Besides, the call in [9] and in [10] was inactive.

As a reminder, the AC50 is the midpoint of the concentration-response curve, whichever way the signal moves.
